{"source": "PubChem BioAssay AID493008", "about": "(The Scripps Research Institute Molecular Screening Center, 2010)", "note": "The campaign covered roughly 340,000 compounds. About 800 (0.24%) were called active. Shown is part of a subset that was picked to be rich in actives. A number with no mark means an inactive call.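 How the source made its calls: active means activation above the mean over all tested compounds plus 3 SD (cut at about 30% in these data); inactive means the rest.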", "data": [{"biological_target": "Troponin I, cardiac muscle (Homo sapiens) + Troponin T, cardiac muscle (Homo sapiens) + Troponin C, slow skeletal and cardiac muscles (Homo sapiens) (UniProt P19429+P45379+P63316)", "experiment": "calcium sensitizers of cardiac thin filaments – biochemical, IANBD-TnC fluorescence, EC20 calcium, primary screen (AID 493008);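 further: rise in fluorescence read as greater calcium sensitivity of cardiac thin filaments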", "conditions": "IANBD-labeled TnC RTF fluorescence at EC20 calcium; at 7.2 µM; stronger effect = higher value; 0% EC20 calcium, 100% full calcium", "values": [{"smiles": "COc1ccc(N2CCN(S(=O)(=O)c3ccc4c(c3)NC(=O)C(C)C(=O)N4)CC2)cc1", "note": "(centres undefined)", "activation": "-1.46%"}, {"smiles": "Cc1ccc2[nH]c(=O)c(-c3nc4c(C)cccn4c3NCc3ccco3)cc2c1", "activation": "-3.25%"}, {"smiles": "CCCNC(=O)C(=O)Nc1cc2c3c(c1)CCC(=O)N3CCC2", "activation": "-3.33%"}, {"smiles": "CC(C)CC(CCc1ccccc1)OS(N)(=O)=O", "note": "(centres undefined)", "activation": "-4.63%"}, {"smiles": "CCOc1ccc(N(CC(=O)NCCOc2ccccc2OC)S(=O)(=O)c2ccccc2)cc1", "activation": "2.75%"}, {"smiles": "Cc1ccc(N(Cc2cc(=O)[nH]c3ccccc23)C(=O)CCl)cc1", "activation": "-2.09%"}, {"smiles": "O=C(Nc1cccc(F)c1)c1coc(=O)c(Br)c1", "activation": "2.96%"}, {"smiles": "Cc1cccc(NC(=O)CSc2nc3c(c(=O)[nH]2)CCC3)c1C", "activation": "5.1%"}, {"smiles": "CCOc1nc(OCC)nc(-n2cc(-c3ccccc3)nn2)n1", "activation": "-0.01%"}, {"smiles": "Cc1ncoc1C(=O)NCCC(c1ccccc1)c1ccccc1", "activation": "1.32%"}, {"smiles": "N#Cc1c(NCCO)ccc([N+](=O)[O-])c1NCCO", "activation": "-0.27%"}, {"smiles": "O=C(CSc1ncnc2sccc12)N1CCN(C(=O)c2cccs2)CC1", "activation": "0.04%"}, {"smiles": "COCc1cc(=O)[nH]c2cc(NC(=O)C(F)(F)F)c(C)cc12", "activation": "-3.59%"}, {"smiles": "O=C(NC(Cc1c[nH]c2ccccc12)C(=O)N/N=C/c1ccc(Br)cc1)c1cccs1", "note": "(centres undefined)", "activation": "-5.25%"}, {"smiles": "O=c1cc(N2CCCCC2)c(-c2ccccc2)nn1Cc1cccc(F)c1", "activation": "-0.45%"}, {"smiles": "Brc1ccc(C2=CC(c3ccco3)n3ncnc3N2)cc1", "note": "(centres undefined)", "activation": "245% (active)"}, {"smiles": "O=C(NC1CCCC1)C(c1ccco1)N(C(=O)c1csnn1)c1ccccc1", "note": "(centres undefined)", "activation": "-5.15%"}, {"smiles": "COc1ccc(C(=O)OCc2cc(=O)n3ccsc3n2)cc1F", "activation": "-7.02%"}, {"smiles": "Cn1c(=O)c(=O)n(C)c2cc(S(=O)(=O)NCCN3CCN(c4ccccc4F)CC3)ccc21", "activation": "-1%"}, {"smiles": "COc1ccc([N+](=O)[O-])cc1NC(=O)CC1SC(=Nc2cccc(C)c2C)N(/N=C(\\C)c2ccc(C)cc2)C1=O", "note": "(centres undefined)", "activation": "-1.84%"}, {"smiles": "O=C(C[n+]1cc(Br)cc2ccccc21)c1ccc(F)cc1", "activation": "-1.35%"}, {"smiles": "C=CC[C@H](CC(=O)NCCO)C(=O)N[C@@H](COC(=O)[C@@H](CC=C)Cc1ccc(F)cc1)Cc1c[nH]c2ccccc12", "activation": "2.33%"}, {"smiles": "Cc1cc(-c2n[nH]c(=S)n2/N=C/C(Br)=C/c2ccccc2)n[nH]1", "activation": "0.67%"}, {"smiles": "COc1ccc(CNCCCNCc2ccc(OC)c(OC)c2)cc1OC", "activation": "0.94%"}, {"smiles": "CCOc1ccc(C2c3[nH]c4ccccc4c3CCN2Cc2cccn2-c2ncccn2)cc1", "note": "(centres undefined)", "activation": "1.17%"}, {"smiles": "C/C(=C/c1ccccc1)C(=O)N1CCN(c2ccccc2)CC1", "activation": "9.01%"}, {"smiles": "O=C1c2cccc3c([N+](=O)[O-])ccc(c23)C(=O)N1CC1CCCO1", "note": "(centres undefined)", "activation": "9.63%"}, {"smiles": "CC1CCCCC12NC(=O)N(CC(=O)OCc1c(F)cccc1Cl)C2=O", "note": "(centres undefined)", "activation": "-6.16%"}, {"smiles": "CC(C)NC(=O)N1CCN(c2ccncc2S(=O)(=O)N2CCCCC2)CC1", "activation": "1.09%"}, {"smiles": "CC(=O)c1cc2c(cc1NC(=O)Cn1nc(-c3ccc(F)cc3)ccc1=O)OCO2", "activation": "1.13%"}, {"smiles": "COCCNC(=O)c1onc(CSc2cccc(C)c2)c1C(=O)O", "activation": "2.19%"}, {"smiles": "CCN1/C(=C\\c2ccc3ccccc3[n+]2CC)Sc2cc(C)ccc21", "activation": "38.1% (active)"}, {"smiles": "CC1CCCN(S(=O)(=O)c2ccc(-c3ccc(=O)[nH]n3)o2)C1", "note": "(centres undefined)", "activation": "0.69%"}, {"smiles": "CCOC(=O)/C(C#N)=C/c1ccc(OCC(=O)Nc2ccccc2)c(OC)c1", "activation": "6.94%"}, {"smiles": "C[C@H](NC(=O)c1[nH]cnc1C(=O)Nc1nccs1)c1ccccc1", "activation": "-1.35%"}, {"smiles": "CCn1cc(C(=O)N[C@@H](C)C(=O)NCCO)c(=O)c2cc3c(cc21)OCO3", "activation": "0.57%"}, {"smiles": "CC1CCN(C(=O)Cn2nnnc2CN2CCOCC2)CC1", "activation": "-3.91%"}, {"smiles": "C=CCNc1nnc(C)c2ccccc12", "activation": "6.46%"}, {"smiles": "Cc1c(C)n2c(SCC(=O)NC3CCCC3)nnc2[nH]c1=O", "activation": "0.28%"}, {"smiles": "COc1ccc(CN(C)C(=S)Nc2ccc(Cl)cc2Cl)cc1", "activation": "5.9%"}, {"smiles": "Cc1ccc2nc(SCC(=O)N3CCN(c4ccccc4)CC3)nc(=O)n2c1", "activation": "-2.94%"}, {"smiles": "CCOC(=O)c1c(NC(=O)C2CC=CCC2C(=O)O)sc(C)c1CC", "note": "(centres undefined)", "activation": "1.94%"}, {"smiles": "CSCC[C@H](NC(=O)NCc1cccs1)C(=O)O", "activation": "4.37%"}, {"smiles": "C=CCOc1ccc(/C=C2\\SC(=S)N(CCC(=O)O)C2=O)cc1", "activation": "1.79%"}, {"smiles": "Cc1ccc(-c2nn(-c3ccccc3)cc2/C=C2\\SC(=S)N(CCCCCC(=O)O)C2=O)o1", "activation": "48.1% (active)"}, {"smiles": "Cc1cccc(N(C(=O)Cc2cccs2)C(C(=O)NC2CCCC2)c2ccsc2)c1", "note": "(centres undefined)", "activation": "2.2%"}, {"smiles": "Nc1c(C(=O)c2cccs2)sc2nsc(SCCN3CCCCC3)c12", "activation": "30.6% (active)"}, {"smiles": "Cc1ccccc1OCCC(=O)OCC(=O)NC(C)c1ccccc1", "note": "(centres undefined)", "activation": "1.21%"}, {"smiles": "CCOc1cc(C=NNC(=O)CCCC(=O)NN=Cc2ccc(O)c(OCC)c2)ccc1O", "activation": "3.71%"}, {"smiles": "CN(C)c1ccc(C=C2C(=O)OC3(CCCC3)OC2=O)cc1", "activation": "-3.77%"}, {"smiles": "Cc1ccc(CNC(=O)c2cccc3c2C(=O)c2ccc(N4CCC(C)CC4)cc2S3(=O)=O)cc1", "activation": "100% (active)"}, {"smiles": "CCN(CC)CCCC(C)n1c2nc(=O)[nH]c(=O)c-2nc2cc(Cl)ccc21", "note": "(centres undefined)", "activation": "1960% (active)"}, {"smiles": "Cc1ccc(C(=O)O)c(NC=O)c1OCc1ccccc1", "activation": "-0.38%"}, {"smiles": "Cc1ccc(S(=O)(=O)n2cccc2CO)cc1", "activation": "3.89%"}, {"smiles": "COc1ccc(C2C(C#N)=C(N)Oc3cc(N)ccc32)cc1OC", "note": "(centres undefined)", "activation": "2.36%"}, {"smiles": "CCCCC(CC)CNCc1cccn1CCN1CCOCC1", "note": "(centres undefined)", "activation": "-0.42%"}, {"smiles": "COc1ccc(/C=C/C(=O)OCC(=O)NC2CCCCCC2)cc1OC", "activation": "-4.52%"}, {"smiles": "CC1(C)OC(=O)C(=CSc2ccc(C(C)(C)C)cc2)C(=O)O1", "activation": "-0.02%"}, {"smiles": "Cc1cc(F)ccc1N1CCC(N2CCN(C)C(CCO)C2)CC1", "note": "(centres undefined)", "activation": "0.01%"}]}]}
